Assay results from PubChem BioAssay (EPA / NIEHS).
Activity calls are given as the source filed them. Rule for the calls: active = hit-call score of the fitted dose curve at least 0.9, where 1 is the maximum; inactive = score below 0.9.

How the values were obtained:
[1] = APR_HepG2_P-H2AX_72hr: Apredica 72-hour HepG2 Assay for H2AX Phosphorylation (AID 2282916); conditions: imaging, actives raise or lower the signal;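 note: phospho-histone H2A.x immunostain intensity per cell marking DNA damage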
Procedure, shortened: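 Phospho-histone H2A.x immunofluorescence, multiplexed with Hoechst and c-Jun, quantified by high-content imaging. Compounds applied to HepG2 for 72 h across ten concentrations (0.39–200 uM, 0.5% DMSO), in duplicate; DMSO baseline.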

[2] = APR_HepG2_MitoticArrest_72hr: Apredica 72-hour HepG2 Assay for Mitotic Arrest (AID 2282918); conditions: high-content imaging, actives raise or lower the signal
Procedure, shortened: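 Mitotic arrest in HepG2 is scored from phospho-histone H3 staining after 72 hr dosing across 0.39–200 uM, with DMSO at 0.5% v/v. Nuclei are identified by Hoechst 33342 and fluorescence intensity is quantified per cell.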

[3] = APR_HepG2_MicrotubuleCSK_72hr: Apredica 72-hour HepG2 Assay for Microtubule CSK Stabilty (AID 2282919); conditions: HepG2 microtubule cytoskeleton, high-content imaging, actives raise or lower the signal
Procedure, shortened: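 HepG2, 72 hr cmpd exposure, 0.39–200 uM (10 pts, duplicate), 0.5% DMSO. 3.7% formaldehyde fix, 0.5% Triton perm, anti-alpha-tubulin/Cy5 plus Hoechst. HCS fluorescence intensity; bidirectional fit vs DMSO baseline; taxol as positive control.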

[4] = APR_HepG2_P-H2AX_24hr: Apredica 24-hour HepG2 Assay for H2AX Phosphorylation (AID 2282920); conditions: high-content imaging, actives raise or lower the signal
Procedure, shortened: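 Signal comes from a FITC-labeled secondary detecting phospho-histone H2A.x in fixed HepG2 cells, quantified by automated imaging at 20x. Dosing ran 24 hr across 0.39–200 uM with 0.5% v/v DMSO.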

[5] = APR_HepG2_StressKinase_72hr: Apredica 72-hour HepG2 Assay for Stress Kinase (AID 2282921); conditions: HepG2 stress kinase (phospho-c-Jun) imaging, actives raise or lower the signal
Procedure, shortened: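 Stress kinase signal is phospho-c-Jun immunofluorescence (1:500 primary, Cy3 secondary) in fixed, permeabilized human HepG2 cells imaged at 20x. Exposure lasted 72 hr over ten concentrations from 0.39 to 200 uM, 0.5% DMSO, in duplicate. Bidirectional fit versus DMSO.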

[6] = APR_HepG2_StressKinase_24hr: Apredica 24-hour HepG2 Assay for Stress Kinase (AID 2282922); conditions: HepG2 stress kinase (phospho-c-Jun) imaging, actives raise or lower the signal
Procedure, shortened: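 Read-out: phospho-c-Jun immunofluorescence (Cy3 secondary) quantified by high-content imaging at 20x, nuclei defined by Hoechst 33342. Human HepG2 liver cells dosed 24 hr, 0.39–200 uM, DMSO 0.5% v/v; gain or loss of signal fitted relative to DMSO.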

[7] = APR_HepG2_p53Act_72hr: Apredica 72-hour HepG2 Assay for p53 Activation (AID 2282923); conditions: high-content imaging, actives raise or lower the signal;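 note: average cellular p53 protein immunofluorescence intensity in HepG2 cells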
Procedure, shortened: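 After 72 h with compound (ten points, 0.39 to 200 uM, final DMSO 0.5% v/v), fixed HepG2 cells were labelled with sheep anti-p53 and Hoechst 33342 and imaged; gain or loss versus DMSO scored.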

[8] = APR_HepG2_MitoMass_72hr: Apredica 72-hour HepG2 Assay for Mitochondrial Mass (AID 2282924); conditions: high-content imaging, actives raise or lower the signal;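 note: MitoTracker Red CMXRos stain intensity per cell imaged as mitochondrial mass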
Procedure, shortened: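 Read-out: MitoTracker Red fluorescence intensity from automated imaging (20x, six fields per well) in human HepG2 liver cells. Dosing ran 72 hr, 0.39–200 uM, 0.5% DMSO; bidirectional curve fitting versus DMSO baseline.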

[9] = APR_HepG2_NuclearSize_72hr: Apredica 72-hour HepG2 Assay for Nuclear Size (AID 2282925); conditions: high-content imaging, actives raise or lower the signal
Procedure, shortened: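 Read-out: nuclear diameter from Hoechst 33342 images (ArrayScan, 20x, six fields/well), via cell-cycle image analysis. HepG2 were dosed 0.39–200 uM for 72 hr in 0.5% DMSO. Bidirectional fit relative to DMSO.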

[10] = ATG_CRE_CIS: Attagene CIS-FACTORIAL HepG2 Assay for human cAMP Responsive Element (CRE) binding protein 3 (AID 2282926); conditions: HepG2 CRE cis-reporter, Attagene multiplexed mRNA; actives raise or lower the signal
Procedure, shortened: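 Cells carrying cis-regulated reporter constructs respond through their own endogenous factors. After 24 h treatment, RNA is reverse-transcribed, amplified, labelled and sized by capillary electrophoresis; up- and down-regulation are both scored against vehicle.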

[11] = target: CCAAT/enhancer-binding protein beta (Homo sapiens) (UniProt P17676); experiment: ATG_C_EBP_CIS: Attagene CIS-FACTORIAL HepG2 Assay for human CCAAT/Enhancer Binding Protein (C/EBP) beta (AID 2282927); conditions: HepG2 Attagene cis-factorial transcription factor reporter; actives raise or lower the signal
Procedure, shortened: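 HepG2 transiently transfected with multiplexed reporter units under cis-regulatory promoters reporting endogenous C/EBPb activity. After 24 h exposure, reporter mRNA assayed by RT-PCR, fluorescent labelling, HpaI digestion and capillary electrophoresis; bidirectional fitting versus DMSO.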

[12] = ATG_CMV_CIS: Attagene CIS-FACTORIAL HepG2 Assay for human CMV (Internal Marker) (AID 2282928); conditions: HepG2 CMV promoter reporter, transcription factor profiling; actives raise or lower the signal;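 note: endpoint acts as a background internal control marker rather than a target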
Procedure, shortened: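 Readout: fluorescent reporter cDNA fragments separated by capillary electrophoresis after RT-PCR and HpaI cut. Cells: HepG2 carrying transfected cis-promoter reporter constructs, dosed 24 h. Endpoint serves as background internal-marker control, fit bidirectionally versus DMSO.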

[13] = ATG_DR4_LXR_CIS: Attagene CIS-FACTORIAL HepG2 Assay for human Liver X Receptor (LXR), DR4 submotif (AID 2282929); conditions: HepG2 Attagene DR4 cis-reporter, mRNA transcription; actives raise or lower the signal
Procedure, shortened: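 DR4 cis-reporter in HepG2, 24 h exposure. Detection: RT-PCR, 6-FAM labelling, CE fragment analysis. Endpoint fitted bidirectionally, DMSO = baseline.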

[14] = target: Aryl hydrocarbon receptor (Homo sapiens) (UniProt P35869); experiment: ATG_Ahr_CIS: Attagene CIS-FACTORIAL HepG2 Assay for human Aryl Hydrocarbon Receptor (Ahr) (AID 2282930); conditions: HepG2 AhR cis-factorial reporter transcription; actives raise or lower the signal
Procedure, shortened: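 HepG2 cells transiently transfected with cis-element-driven multiplexed reporter units; endogenous AhR activity read as reporter mRNA 24 h after dosing, via RT-PCR, 6-FAM labelling, HpaI digestion and capillary electrophoresis. Bidirectional fit relative to DMSO.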

[15] = ATG_AP_1_CIS: Attagene CIS-FACTORIAL HepG2 Assay for human Activator Protein 1 (AP-1) (AID 2282931); conditions: HepG2 Attagene cis-factorial AP-1 reporter mRNA; actives raise or lower the signal
Procedure, shortened: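 Cis-regulated reporter units transiently expressed in HepG2 report endogenous transcription-factor activity. Signal: reporter mRNA at 24 h, via RT-PCR and fluorescent capillary electrophoresis. Endpoint derived by bidirectional fitting, DMSO as negative control.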

[16] = ATG_AP_2_CIS: Attagene CIS-FACTORIAL HepG2 Assay for human Activator Protein 2 (AP-2) (AID 2282932); conditions: HepG2 AP-2 cis-reporter, Attagene transcription factor profiling; actives raise or lower the signal
Procedure, shortened: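 Liver-derived HepG2 line, cis-reporter system measuring endogenous factors; 24 h dosing; reporter mRNA detected by fluorescent RT-PCR and capillary electrophoresis.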

[17] = ATG_BRE_CIS: Attagene CIS-FACTORIAL HepG2 Assay for human Bone Morphogenetic Protein (BMP) Response Element (BRE) (AID 2282933); conditions: HepG2 BMP response element reporter, Attagene transcription factor profiling; actives raise or lower the signal
Procedure, shortened: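 Read-out: reporter mRNA induction quantified by RT-PCR and capillary electrophoresis after 24 h chemical exposure of transfected HepG2 cells. Endogenous factor activity on the BMP response element; gain or loss fitted against DMSO baseline.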

[18] = target: Retinoic acid receptor alpha (Homo sapiens) (UniProt P10276); experiment: ATG_DR5_RAR_CIS: Attagene CIS-FACTORIAL HepG2 Assay for human Retinoic Acid Receptor Alpha (RARE), DR5 submotif (AID 2282934); conditions: HepG2 Attagene cis-factorial RARE DR5 reporter, mRNA; actives raise or lower the signal
Procedure, shortened: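 HepG2 cells transiently transfected with multiplexed reporter units; DR5 cis-element drives reporter through endogenous transcription factors. After 24 h dosing, reporter mRNA quantified by RT-PCR, fluorescent labeling, HpaI digestion and capillary electrophoresis; bidirectional fitting versus DMSO.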

[19] = target: Transcription factor E2F1 (Homo sapiens) (UniProt Q01094); experiment: ATG_E2F_CIS: Attagene CIS-FACTORIAL HepG2 Assay for human E2F Transcription Factor 1 (AID 2282935); conditions: HepG2 Attagene cis-reporter, E2F reporter RNA transcripts; actives raise or lower the signal
Procedure, shortened: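 Liver-derived HepG2 cells expressing transfected promoter-driven reporter units received test chemical for 24 hours. Signal gains or losses were fitted bidirectionally against DMSO.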

[20] = APR_HepG2_MitoMembPot_72hr: Apredica 72-hour HepG2 Assay for Mitochondrial Membrane Potential (AID 2282917); conditions: imaging, actives raise or lower the signal
Procedure, shortened: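 HepG2 cells dosed 72 hr with compound at 0.39–200 uM in duplicate, 0.5% v/v DMSO final. Mitochondria stained with 250 nM MitoTracker Red CMXRos for 30 min before formaldehyde fixation, imaged by high-content fluorescence; bidirectional fit versus DMSO.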

Measured: AC50

CCAAT/enhancer-binding protein beta (Homo sapiens), sequence (P17676 whole entry, looked up): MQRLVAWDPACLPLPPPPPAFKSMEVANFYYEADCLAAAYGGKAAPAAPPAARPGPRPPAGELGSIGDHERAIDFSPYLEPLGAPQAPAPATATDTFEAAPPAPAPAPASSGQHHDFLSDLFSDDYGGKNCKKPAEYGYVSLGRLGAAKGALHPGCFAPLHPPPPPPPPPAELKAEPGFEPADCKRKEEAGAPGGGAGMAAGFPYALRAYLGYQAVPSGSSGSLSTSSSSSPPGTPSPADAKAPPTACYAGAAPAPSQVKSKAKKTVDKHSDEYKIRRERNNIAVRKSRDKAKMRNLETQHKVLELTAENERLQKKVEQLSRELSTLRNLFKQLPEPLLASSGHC
Transcription factor E2F1 (Homo sapiens), sequence (Q01094 whole entry, looked up): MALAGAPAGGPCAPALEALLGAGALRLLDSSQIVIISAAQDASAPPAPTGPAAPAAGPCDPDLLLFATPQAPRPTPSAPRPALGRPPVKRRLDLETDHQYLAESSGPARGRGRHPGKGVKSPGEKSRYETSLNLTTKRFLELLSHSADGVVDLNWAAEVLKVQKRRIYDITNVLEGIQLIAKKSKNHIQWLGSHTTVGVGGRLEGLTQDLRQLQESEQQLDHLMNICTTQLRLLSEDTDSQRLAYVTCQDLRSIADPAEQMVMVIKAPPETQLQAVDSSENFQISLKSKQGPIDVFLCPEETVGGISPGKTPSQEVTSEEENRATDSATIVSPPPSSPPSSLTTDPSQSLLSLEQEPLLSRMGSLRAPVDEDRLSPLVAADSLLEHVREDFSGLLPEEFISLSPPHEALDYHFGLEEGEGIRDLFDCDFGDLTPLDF
Aryl hydrocarbon receptor (Homo sapiens), sequence (P35869 whole entry, looked up): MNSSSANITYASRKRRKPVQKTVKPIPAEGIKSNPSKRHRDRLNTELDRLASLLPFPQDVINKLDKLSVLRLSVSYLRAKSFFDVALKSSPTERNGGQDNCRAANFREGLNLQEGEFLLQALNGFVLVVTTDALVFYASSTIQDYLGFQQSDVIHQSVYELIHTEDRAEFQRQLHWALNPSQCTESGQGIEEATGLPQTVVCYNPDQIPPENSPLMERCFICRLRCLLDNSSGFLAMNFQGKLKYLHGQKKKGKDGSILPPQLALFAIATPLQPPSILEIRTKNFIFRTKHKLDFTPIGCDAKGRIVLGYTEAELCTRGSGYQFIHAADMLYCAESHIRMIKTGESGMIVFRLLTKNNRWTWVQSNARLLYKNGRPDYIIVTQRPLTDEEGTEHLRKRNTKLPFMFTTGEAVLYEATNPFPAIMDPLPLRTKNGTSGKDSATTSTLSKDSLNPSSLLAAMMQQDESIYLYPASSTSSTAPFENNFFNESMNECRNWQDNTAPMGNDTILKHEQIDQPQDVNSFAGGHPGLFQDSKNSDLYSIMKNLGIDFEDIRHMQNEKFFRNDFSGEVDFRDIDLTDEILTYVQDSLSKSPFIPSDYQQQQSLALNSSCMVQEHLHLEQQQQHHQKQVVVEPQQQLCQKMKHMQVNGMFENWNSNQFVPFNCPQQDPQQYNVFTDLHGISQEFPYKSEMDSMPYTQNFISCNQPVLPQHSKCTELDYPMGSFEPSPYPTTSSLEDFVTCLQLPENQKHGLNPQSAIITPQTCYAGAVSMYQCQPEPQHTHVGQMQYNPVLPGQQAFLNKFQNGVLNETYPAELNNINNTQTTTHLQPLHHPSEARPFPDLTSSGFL
Retinoic acid receptor alpha (Homo sapiens), sequence (P10276 whole entry, looked up): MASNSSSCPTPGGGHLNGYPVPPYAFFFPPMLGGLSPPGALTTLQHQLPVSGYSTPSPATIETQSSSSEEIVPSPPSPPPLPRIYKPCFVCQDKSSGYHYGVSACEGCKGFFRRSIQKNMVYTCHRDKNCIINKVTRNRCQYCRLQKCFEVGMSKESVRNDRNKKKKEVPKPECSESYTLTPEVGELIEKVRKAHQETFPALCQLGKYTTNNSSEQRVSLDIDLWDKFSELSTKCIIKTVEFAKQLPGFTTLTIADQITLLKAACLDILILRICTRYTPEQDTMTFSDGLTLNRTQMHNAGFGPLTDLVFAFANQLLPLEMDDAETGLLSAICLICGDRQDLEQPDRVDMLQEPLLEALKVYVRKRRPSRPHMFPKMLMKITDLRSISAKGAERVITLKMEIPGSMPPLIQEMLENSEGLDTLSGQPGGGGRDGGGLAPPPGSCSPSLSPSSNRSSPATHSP

CCC12COCN1COC2
active: [1] 82.1 µM | [2] 83.2 µM | [4] 87.6 µM | [6] 99.5 µM | [7] 79.2 µM
not listed: [17] | [18] | [19] | [20]
inactive: all other assays above

CCCCOC(=O)c1ccccc1C(=O)OCc1ccccc1
active: [7] 98.9 µM
not listed: [20]
inactive: all other assays above

CCOc1cccc(C2(N3CCN(c4ccccc4)CC3)CCC(C)CC2)c1 (stereo not drawn)
not listed: [13] | [17] | [19] | [20]
inactive: all other assays above

Cc1ccc(N)cc1
not listed: [20]
inactive: all other assays above

CN(C)[C@@H]1C(=O)C(C(N)=O)=C(O)[C@@]2(O)C(=O)C3=C(O)c4c(O)cccc4[C@@](C)(O)[C@H]3C[C@@H]12
active: [12] 137 µM
not listed: [9] | [13] | [17] | [18] | [19]
inactive: all other assays above

O=Cc1ccco1
not listed: [17] | [20]
inactive: all other assays above

c1ccc(C2CO2)cc1 (stereo not drawn)
not listed: [13] | [18] | [20]
inactive: all other assays above

C1=Cc2cccc3cccc1c23
not listed: [9] | [17]
inactive: all other assays above
